Out of some 52,000 compounds screened, about 4,300 (8.3%) were called active. This excerpt belongs to a sample that is enriched for actives. Unmarked numbers belong to inactive results. Rule as the data show it: active = survival mostly below about 52% (no sharp cut-off); inactive = mostly above about 56%.

These results are taken from PubChem BioAssay AID463173 (ICCB-Longwood Screening Facility, Harvard Medical School, 2010).

The subject of this experiment is DeltatarO mutant. Nature of the experiment: S. aureus survival, RN4220 and DeltatarO strains – OD600, teichoic acid synthesis inhibitors, primary screen (AID 463173). Particulars: S. aureus RN4220 wild type/DeltatarO growth, OD600, 18 h, hits give low values, screened at 18.75 µg/mL (by protocol).
On to `CCN(CC)CCCNC(=O)c1cn(CC)c2ccc(S(=O)(=O)N3CCC(C)CC3)cc2c1=O`, for which the survival is 105%.

Turning to `COC(=O)c1cc(Nc2nc3ccccc3nc2NS(=O)(=O)c2ccc(C)cc2)ccc1Cl`, the survival is 29% (active).

As for `Cc1cc(-c2ccccc2)n2nc(-c3ccccc3)cc2n1`, the survival is -3% (active).

With `CCc1cccc(NC(=O)C2CCC(CNS(=O)(=O)c3ccc(Br)s3)CC2)c1` (stereo not given), the survival was 79%.

For `CCc1ccc(Cn2nnc3c(=O)[nH]c(C4CCCN(C(=O)c5cccc(Cl)c5)C4)nc32)cc1` (stereo not given), the survival is 74%.

Regarding `CN1C(=O)Cc2cc(S(=O)(=O)CCC(=O)Nc3ccccc3)ccc21`, the survival was 83%.

Consider `CC1=C(C(N)=O)C(c2cccc(C)c2)n2nc(-c3cccc(C)c3)nc2N1` (stereo not given), for which the survival is 66%.

Take `COC(=O)c1ccccc1NC(=O)Cn1c(CCC(=O)O)ccc1-c1cccs1`: the survival is 54%.

In the case of `CC(C)(C)NC(=O)c1cnn(-c2ccccc2)c1C1CCN(C(=O)OC(C)(C)C)CC1`, the survival was 78%.

Turning to `Cc1cccc(-c2nc(SCCCOc3ccc(Cl)c(C)c3)n3[nH]c(=O)cc3n2)c1`, the survival was 72%.

As for `Cc1ccc(NC(=O)c2c(C)nn(-c3ccccc3)c2-n2cccc2)c(Cl)c1`, the survival is 79%.

Consider `Cc1ccc(NC(=O)c2cc(-c3ccc4c(c3)OCO4)on2)cc1`, for which the survival is 75%.

On to `CCOc1ccc2c(c1)c(=O)c(C(=O)c1ccc(CC)cc1)cn2CC(=O)Nc1ccccc1C`, for which the survival is 70%.

With `CC(C)CNC(=O)N1[C@H](c2cccs2)[C@@H](C)C(=O)[C@@H](C)[C@@H]1c1cccs1`, the survival is 54%.

Regarding `Fc1ccc(-c2noc3ncnc(NCC4CCN(Cc5ccc(Cl)cc5)CC4)c23)cc1`, the survival is 72%.

As for `Cc1ccc(S(=O)(=O)NCCc2nnc3ccc(SCc4ccccc4F)nn23)cc1`, the survival was 76%.

Regarding `CCOC(=O)c1c(C)[nH]c(CCC(=O)NCc2ccc(OC)c(OC)c2)c1C`, the survival was 81%.

As to `CCOC(=O)c1ccc2c(c1)N(CC(=O)Nc1ccc(C)cc1C)C(=O)c1ccccc1S2`, the survival is 112%.

Turning to `COc1ccc(-c2cc(C(F)(F)F)nc(-n3nc(C(F)(F)F)cc3C)n2)cc1`, the survival is 16% (active).

Regarding `CC12CN3CC(C)(CN(C1)C3(C)CSc1c[nH]c3ccccc13)C2=O` (stereo not given), the survival was 76%.

Turning to `Cc1ccc(NC(=O)CSc2nc3nc(C)c(Cc4ccccc4)c(C)n3n2)cc1`, the survival is 60%.

With `O=C(CCc1nc2cccnc2n1Cc1ccccc1)NCc1cccc(Cl)c1`, the survival is 51% (active).

For the compound `CCN1CCN(C(=O)c2ccc3c(c2)N(Cc2ccccc2F)C(=O)c2ccccc2S3=O)CC1` (stereo not given), the survival was 105%.

Consider `COC(=O)c1c(NC(=O)/C=C/c2ccc(OC)c(OC)c2)sc2c1CCC2`, for which the survival is 51%.

For the compound `O=C(Nc1nc2n(n1)C(c1ccc(F)cc1)C=C(c1ccccc1)N2)c1cccc([N+](=O)[O-])c1` (stereo not given), the survival is 99%.

As for `CCc1ccccc1NC(=O)c1cc(S(=O)(=O)NCCc2ccc(OC)c(OC)c2)ccc1F`, the survival is 8% (active).

With `O=C(Nc1nc2n(n1)C(c1ccc(F)cc1)C=C(c1ccc(Cl)cc1)N2)c1ccc([N+](=O)[O-])cc1` (stereo not given), the survival is 64%.

Turning to `Cc1cccc(OC(C)C(=O)Nc2nonc2-c2ccc(Br)cc2)c1C` (stereo not given), the survival is 70%.

For `CC(=O)N1CCCc2cc(S(=O)(=O)N(CCN(C)C)Cc3ccccc3)ccc21`, the survival is 102%.

In the case of `COc1ccc(OC)c(S(=O)(=O)Nc2cc3c(C(C)=O)c(C)oc3c3ccccc23)c1`, the survival is 52%.

With `CCOC(=O)c1c(NC(=O)c2ccc(C)cc2)sc2c1CCCCC2`, the survival was -2% (active).

Turning to `COc1ccc(Cn2c(CO)cnc2SCc2ccccc2)cc1`, the survival was 89%.

Turning to `COc1ccc(-c2nc(SCC(=O)N3CCN(c4ccc(F)cc4)CC3)n[nH]2)cc1`, the survival is 88%.

On to `COc1ccc(OCC(=O)Nc2cccc(-c3nc4ccccc4s3)c2C)cc1`, for which the survival is 106%.

For `O=C(Nc1c(Cl)cccc1Cl)c1cccc2c1C(=O)N(C1CCCCC1)C2`, the survival is 78%.

With `N#Cc1ccc(NC(=O)c2ccc3c(c2)nnn3C2CCCC2)cc1`, the survival is 126%.

Consider `COc1cc(CNCCSc2nnnn2C)cc(Cl)c1OCc1ccccc1`, for which the survival is 44% (active).

`CCc1ccc(NC(=O)CSc2nccn2C2CCCC2)cc1`: the survival was 70%.

Consider `CCCCc1nn2c(=O)cc(COC(=O)c3ccc(NC(=O)C4CCCCC4)cc3)nc2s1`, for which the survival is 91%.

Take `COc1ccc(Nc2c(-c3ccc(Cl)cc3)nc3cnccn23)cc1OC`: the survival was 58%.

On to `O=C(NCCC1=CCCCC1)c1ccc2c(c1)sc1nc(-c3ccc(F)cc3)cn12`, for which the survival is 63%.

For the compound `CC(=O)c1ccc(N2CCN(c3ccc(NC(=O)c4ccc(F)cc4)cc3C(=O)O)CC2)cc1`, the survival is 55%.

For `Cc1ccc(CCNC(=O)c2ccc(CS(=O)(=O)Cc3ccc(Cl)cc3)o2)cc1`, the survival is 84%.

Consider `COc1ccccc1Nc1nc2ccc(Cl)cc2nc1-n1nc(C)cc1C`, for which the survival was 133%.

Turning to `CCC1CN(C(=O)N2CCC(C(=O)N3CCN(c4cc(C)ccc4C)CC3)CC2)c2ccccc2O1` (stereo not given), the survival is 36% (active).

As to `CNC(=O)C1CCC(Cn2c(=O)c3sccc3n(CC(=O)NCc3ccc(F)cc3)c2=O)CC1` (stereo not given), the survival was 73%.

With `CN(CC(=O)O)Cc1nc2ccccc2[nH]1`, the survival is 103%.

`COc1ccc(-c2csc(-c3c(N)c(C(=O)c4ccccc4)n4ccccc34)n2)cc1`: the survival is 77%.

Take `Cc1cc(=O)[nH]c(Nc2nc3ccccc3[nH]2)n1`: the survival is 71%.

For the compound `Cc1cccc(NC(=O)CN2c3ccccc3S(=O)(=O)c3ccccc32)c1C`, the survival is 0% (active).

As for `CN1C(=O)Cc2cc(S(=O)(=O)CCC(=O)N3CCN(c4ccc(Cl)cc4)CC3)ccc21`, the survival was 86%.

In the case of `c1ccc(-c2cn(-c3ccccc3)c3ncnc(N4CCN(c5ccccc5)CC4)c23)cc1`, the survival is 90%.

`CN1C(=O)Cc2cc(S(=O)(=O)NCc3ccccc3Cl)ccc21`: the survival is 90%.

Turning to `Cc1ccc(-n2c(-c3ccc(Br)cc3)nc3c(cnn3-c3ccccc3)c2=O)cc1`, the survival was 39% (active).

`CCCC(=O)NCCc1ccc(F)cc1`: the survival was 119%.

On to `Cc1cc(C)n2c(Nc3ccccc3)c(-c3ccccc3)nc2n1`, for which the survival is 72%.

As for `Cc1cccc(NC(=O)Cn2c(=O)ccc3cc(S(=O)(=O)N4CCCC4)ccc32)c1C`, the survival is 105%.

For `CCOC(=O)N1CCN(Cc2nc3cc(NC(=O)CC)ccc3n2C(C)C)CC1`, the survival is 100%.

With `CCOC(=O)c1c(-c2ccc(C)cc2)csc1NC(=O)c1nc(SCC)ncc1Cl`, the survival is 84%.

As to `Cn1c(C(=O)Nc2ccc(OC(F)(F)F)cc2)cc2c(=O)n3ccccc3nc21`, the survival is 55% (active).

Take `Cc1ccc(S(=O)(=O)c2nc(-c3ccccc3)oc2N2CCCCCC2)cc1`: the survival is 22% (active).

For the compound `CCC(=O)Nc1cc(-c2cccc(C)c2)nn1-c1ccccc1`, the survival is 83%.

For `O=C(CN1CCSc2ccccc21)N1CCN(c2ccc(F)cc2)CC1`, the survival was 88%.

Turning to `Cc1cc(F)ccc1NC(=O)C1CCN(C(=O)c2cnn(-c3ccccc3)c2-n2cccc2)CC1`, the survival is 80%.

Regarding `CC(=O)NCCNC(=O)CCCc1nnc2n(C)c(=O)c3sccc3n12`, the survival is 93%.

On to `O=C(c1ccccc1)c1ccccc1NC(=O)c1ccccc1C(=O)O`, for which the survival was 67%.

For `Cc1ccc(CN(Cc2ccco2)C(=O)c2ccc(Cl)cc2Cl)cc1`, the survival was 53%.

In the case of `COc1ccc(CCNC(=O)c2ccc3c(c2)N(Cc2cccc(Cl)c2)C(=O)CS3)cc1OC`, the survival is 54% (active).

With `COc1cccc(CNC(=O)CCn2nc(C)c3c(C)n(-c4ccccc4)nc3c2=O)c1`, the survival was 83%.

As for `Cc1nnc(NC(=O)CSc2nccn2Cc2ccc(F)cc2)s1`, the survival was 0% (active).

On to `CCc1ccc(NC(=O)Cn2c(=O)c3cc(Cl)ccc3n3nncc23)cc1`, for which the survival was 80%.

For the compound `O=C(NCCc1csc(-c2cccc(F)c2)n1)c1ccc(Br)o1`, the survival is 83%.

With `COc1ccc(C(C(=O)NC2CCCC2)N(Cc2ccco2)C(=O)Cn2nc(C(F)(F)F)c3c2CCCC3)cc1` (stereo not given), the survival was 91%.

On to `CCN(CC)CCCNC(=O)c1cnc(SC)nc1-c1ccccc1`, for which the survival was 69%.

`CCc1ccc(NC(=O)CN2C(=O)CC(c3ccccc3)Sc3ccccc32)cc1` (stereo not given): the survival is 113%.

In the case of `COc1ccc(-c2nc3ccccc3s2)cc1NC(=O)c1cccc([N+](=O)[O-])c1C`, the survival was 38% (active).

In the case of `Cc1cccc(C)c1OCCCn1c(CCNC(=O)C2CCCCC2)nc2ccccc21`, the survival was 1% (active).

On to `Cc1ccc(-c2cc3c(n2-c2ccc(C)cc2)CC(C)(C)CC3=O)cc1`, for which the survival was 74%.

Take `Cc1ccc2oc(=O)c3cnn(CC(=O)N4CCN(c5cccc(C(F)(F)F)c5)CC4)c3c2c1`: the survival is 87%.

For the compound `COc1ccc(NC(=O)CSc2n[nH]c(-c3ccccc3)n2)cc1Cl`, the survival is 88%.

With `CCC(=O)N1CCc2cc(Br)cc(S(=O)(=O)CCC(=O)Nc3ccccc3C)c21`, the survival was 87%.

Take `CCc1sc(Nc2cccc(Cl)c2C)nc1-c1cc2cccc(OC)c2oc1=O`: the survival was 67%.

For the compound `Cc1ccc(NC(=O)c2ccc(-c3cccc(Cl)c3C)o2)cc1`, the survival was 1% (active).

`Cc1ccc(CNc2nc(-c3ccco3)nn2S(C)(=O)=O)cc1`: the survival is 113%.

Consider `COCc1nc2ccccc2n1CCOc1cccc(C)c1`, for which the survival was 39% (active).

With `CCN(CC)C(=O)COc1ccc2ccc(=O)oc2c1`, the survival was 84%.

Regarding `COc1cc2c(=O)c(C(=O)c3ccc(C)c(C)c3)cn(Cc3ccccc3)c2cc1OC`, the survival was 79%.

Take `O=C(NC1CCN(CC(=O)N2CCOCC2)CC1)C1CCCCC1`: the survival was 95%.

Regarding `O=c1c2oc3ccccc3c2n(Cc2cccc(C(F)(F)F)c2)c(=O)n1Cc1ccc2c(c1)OCO2`, the survival was 108%.

In the case of `O=C(NCc1ccccc1Cl)c1ccc2c(c1)NC(=O)C(CS(=O)(=O)Cc1ccc(F)cc1Cl)N2` (stereo not given), the survival is 81%.

For the compound `COc1cccc(C(=O)Nc2c3c(nn2-c2ccc(C)cc2C)CS(=O)(=O)C3)c1OC`, the survival was 116%.

As for `O=C(Nc1ccccc1F)C(Cc1ccccc1)N1Cc2ccccc2C1=O` (stereo not given), the survival was 60%.

For the compound `Cc1ccccc1NC(=O)Nc1nnc(N(C)Cc2ccccc2)s1`, the survival is 85%.

Regarding `CCOc1ccc(NC(=O)c2cnc3sc(N4CCOCC4)nn3c2=O)cc1`, the survival was 97%.

As to `Cc1nn(C)c2c1c(C(F)(F)F)cc(=O)n2CC(=O)NCc1ccc(OC(C)C)cc1`, the survival was 90%.
